# Assay results: the supplement of paper PMC8728848
# This excerpt belongs to a sample that is enriched for the strongest signals.
# Assays:
# Experiment in all cases: glycan array binding signal (z-score within array); higher = stronger binding
# Details in all cases: glycan notation: IUPAC condensed, linker removed; mutation: R186I
# [1] = target: Fuc(a1-2)Gal(b1-3)GalNAc(b1-3)Gal
# Procedure, shortened: (§1)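 Glycan array data were curated from 3228 arrays in the Consortium for Functional Glycomics database and kept only where the protein sequence was available. Glycan names were converted to IUPAC-condensed notation, and columns mapping to the same glycan were averaged. The binding signal is a within-array Z-score, averaged across arrays of the same protein sequence at different concentrations or buffers and across linkers. Negative Z-scores can be read as non-binding.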
# [2] = target: Fuc(a1-2)Gal(b1-3)GalNAc(b1-3)Gal(a1-4)Gal(b1-4)Glc
# Procedure, shortened: as §1
# [3] = target: Fuc(a1-2)Gal(b1-3)GlcNAc(b1-3)[Fuc(a1-3)[Gal(b1-4)]GlcNAc(b1-6)]Gal(b1-4)Glc
# Procedure, shortened: as §1
# [4] = target: Fuc(a1-2)Gal(b1-4)GlcNAc(b1-2)Man(a1-3)[Fuc(a1-2)Gal(b1-4)GlcNAc(b1-2)Man(a1-6)]Man(b1-4)GlcNAc(b1-4)GlcNAc
# Procedure, shortened: as §1
# [5] = target: Fuc(a1-2)[Gal(a1-3)]Gal(b1-3)GlcNAc(b1-2)Man(a1-3)[Fuc(a1-2)[Gal(a1-3)]Gal(b1-3)GlcNAc(b1-2)Man(a1-6)]Man(b1-4)GlcNAc(b1-4)GlcNAc
# Procedure, shortened: as §1
# [6] = target: Fuc(a1-2)[Gal(a1-3)]Gal(b1-4)GlcNAc(b1-2)Man(a1-3)[Fuc(a1-2)[Gal(a1-3)]Gal(b1-4)GlcNAc(b1-2)Man(a1-6)]Man(b1-4)GlcNAc(b1-4)GlcNAc
# Procedure, shortened: as §1
# [7] = target: Fuc(a1-2)[GalNAc(a1-3)]Gal(b1-3)GlcNAc(b1-2)Man(a1-3)[Fuc(a1-2)[GalNAc(a1-3)]Gal(b1-3)GlcNAc(b1-2)Man(a1-6)]Man(b1-4)GlcNAc(b1-4)GlcNAc
# Procedure, shortened: as §1
# [8] = target: Fuc(a1-2)[GalNAc(a1-3)]Gal(b1-4)GlcNAc(b1-2)Man(a1-3)[Fuc(a1-2)[GalNAc(a1-3)]Gal(b1-4)GlcNAc(b1-2)Man(a1-6)]Man(b1-4)GlcNAc(b1-4)GlcNAc
# Procedure, shortened: as §1
# [9] = target: Fuc(a1-2)[GalNAc(a1-3)]Gal(b1-4)GlcNAc(b1-3)Gal(b1-4)GlcNAc(b1-3)Gal(b1-4)GlcNAc
# Procedure, shortened: as §1
# [10] = target: Fuc(a1-3)[Gal3S(b1-4)]GlcNAc
# Procedure, shortened: as §1
# [11] = target: Fuc(a1-3)[Gal3S(b1-4)]GlcNAc6S
# Procedure, shortened: as §1
# [12] = target: Gal(a1-4)Gal(b1-4)GlcNAc
# Procedure, shortened: as §1
# [13] = target: Gal(b1-3)Gal(b1-4)GlcNAc(b1-2)Man(a1-3)[Gal(b1-3)Gal(b1-4)GlcNAc(b1-2)Man(a1-6)]Man(b1-4)GlcNAc(b1-4)GlcNAc
# Procedure, shortened: as §1
# [14] = target: Gal(b1-3)GalNAc(a1-3)[Fuc(a1-2)]Gal(b1-4)GlcNAc
# Procedure, shortened: as §1
# [15] = target: Gal(b1-3)GlcNAc(b1-3)Gal(b1-4)GlcNAc
# Procedure, shortened: as §1
# [16] = target: Gal(b1-3)GlcNAc(b1-3)Gal(b1-4)[Fuc(a1-3)]GlcNAc(b1-6)[Gal(b1-3)GlcNAc(b1-3)]Gal(b1-4)Glc
# Procedure, shortened: as §1
# [17] = target: Gal(b1-3)GlcNAc(b1-6)Gal(b1-4)GlcNAc
# Procedure, shortened: as §1
# [18] = target: Gal(b1-3)[Fuc(a1-4)]GlcNAc(b1-2)Man(a1-3)[Gal(b1-3)[Fuc(a1-4)]GlcNAc(b1-2)Man(a1-6)]Man(b1-4)GlcNAc(b1-4)GlcNAc
# Procedure, shortened: as §1
# [19] = target: Gal(b1-3)[GlcNAc(b1-6)]GalNAc
# Procedure, shortened: as §1
# [20] = target: Gal(b1-4)GlcNAc(b1-3)Gal(b1-3)GlcNAc
# Procedure, shortened: as §1
# [21] = target: Gal(b1-4)GlcNAc(b1-3)[Gal(b1-4)GlcNAc(b1-6)]Gal(b1-4)GlcNAc
# Procedure, shortened: as §1
# [22] = target: Gal3S(b1-4)Glc
# Procedure, shortened: as §1
# [23] = target: Gal3S(b1-4)[Fuc(a1-3)]Glc
# Procedure, shortened: as §1
# [24] = target: GalNAc(b1-3)Gal(a1-4)Gal(b1-4)GlcNAc(b1-3)Gal(b1-4)Glc
# Procedure, shortened: as §1
# [25] = target: Glc(a1-6)Glc(a1-6)Glc
# Procedure, shortened: as §1
# [26] = target: GlcNAc(b1-3)Man
# Procedure, shortened: as §1
# [27] = target: Man(a1-2)Man(a1-3)[Man(a1-2)Man(a1-6)]Man(a1-6)[Man(a1-2)Man(a1-2)Man(a1-3)]Man
# Procedure, shortened: as §1
# [28] = target: Man(a1-6)Man
# Procedure, shortened: as §1
# [29] = target: Neu5Ac(a2-3)Gal(b1-4)GlcNAc(b1-2)Man(a1-3)[GlcNAc(b1-2)Man(b1-4)GlcNAc(b1-2)Man(a1-6)]Man(b1-4)GlcNAc(b1-4)GlcNAc
# Procedure, shortened: as §1
# [30] = target: Neu5Ac(a2-3)Gal(b1-4)[Fuc(a1-3)]GlcNAc
# Procedure, shortened: as §1
# [31] = target: Neu5Ac(a2-6)Gal(b1-4)GlcNAc(b1-3)Gal(b1-4)GlcNAc(b1-3)Gal(b1-4)GlcNAc
# Procedure, shortened: as §1
# [32] = target: Neu5Ac9Ac(a2-6)Gal(b1-4)GlcNAc
# Procedure, shortened: as §1
# [33] = target: Neu5Gc(a2-3)Gal(b1-4)GlcNAc
# Procedure, shortened: as §1
# [34] = target: Neu5Gc(a2-3)Gal(b1-4)[Fuc(a1-3)]GlcNAc
# Procedure, shortened: as §1
binder,measurement,setting,value
"Gal 3 (Homo sapiens), P17931 (protein) MADNFSLHDALSGSGNPNPQGWPGAWGNQPAGAGGYPGASYPGAYPGQAPPGAYPGQAPPGAYHGAPGAYPGAPAPGVYPGPPSGPGAYPSSGQPSAPGAYPATGPYGAPAGPLIVPYNLPLPGGVVPRMLITILGTVKPNANILDFQRGNDVAFHFNPRFNENNRRVIVCNTKLDNNWGREEIQSVFPFESGKPFKIQVLVEPDHFKVAVNDAHLLQYNHRVKKLNEISKLGISGDIDLTSASYTMI",glycan array binding signal (z-score),[1],-0.188
same,glycan array binding signal (z-score),[2],-0.055
same,glycan array binding signal (z-score),[3],-0.187
same,glycan array binding signal (z-score),[4],2.01
same,glycan array binding signal (z-score),[5],5.08
same,glycan array binding signal (z-score),[6],10.8
same,glycan array binding signal (z-score),[7],3.39
same,glycan array binding signal (z-score),[8],8.83
same,glycan array binding signal (z-score),[9],-0.113
same,glycan array binding signal (z-score),[10],-0.147
same,glycan array binding signal (z-score),[11],-0.154
same,glycan array binding signal (z-score),[12],-0.127
same,glycan array binding signal (z-score),[13],11.1
same,glycan array binding signal (z-score),[14],-0.146
same,glycan array binding signal (z-score),[15],-0.166
same,glycan array binding signal (z-score),[16],-0.002
same,glycan array binding signal (z-score),[17],-0.173
same,glycan array binding signal (z-score),[18],-0.173
same,glycan array binding signal (z-score),[19],-0.128
same,glycan array binding signal (z-score),[20],0.065
same,glycan array binding signal (z-score),[21],0.077
same,glycan array binding signal (z-score),[22],-0.189
same,glycan array binding signal (z-score),[23],-0.171
same,glycan array binding signal (z-score),[24],2.69
same,glycan array binding signal (z-score),[25],-0.021
same,glycan array binding signal (z-score),[26],-0.189
same,glycan array binding signal (z-score),[27],-0.075
same,glycan array binding signal (z-score),[28],-0.185
same,glycan array binding signal (z-score),[29],-0.073
same,glycan array binding signal (z-score),[30],-0.164
same,glycan array binding signal (z-score),[31],-0.107
same,glycan array binding signal (z-score),[32],-0.185
same,glycan array binding signal (z-score),[33],-0.157
same,glycan array binding signal (z-score),[34],-0.165
